Test results published in article PMC4336329 (PLoS ONE, 2015).
Out of some 310,000 compounds screened, about 14,000 (4.5%) showed an effect of 50% or more. The effect is printed as a negative number. This excerpt belongs to a sample that is enriched for strong results.

target: human ether-à-go-go-related gene (hERG) potassium channel (human, UniProt Q12809); assay: primary screen, population patch clamp on CHO cells stably expressing hERG; higher = less effect of the substance
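Also: peak tail current of the secondary pulse compared with the same well before compound.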

human ether-à-go-go-related gene (hERG) potassium channel, sequence (Q12809 whole entry, looked up): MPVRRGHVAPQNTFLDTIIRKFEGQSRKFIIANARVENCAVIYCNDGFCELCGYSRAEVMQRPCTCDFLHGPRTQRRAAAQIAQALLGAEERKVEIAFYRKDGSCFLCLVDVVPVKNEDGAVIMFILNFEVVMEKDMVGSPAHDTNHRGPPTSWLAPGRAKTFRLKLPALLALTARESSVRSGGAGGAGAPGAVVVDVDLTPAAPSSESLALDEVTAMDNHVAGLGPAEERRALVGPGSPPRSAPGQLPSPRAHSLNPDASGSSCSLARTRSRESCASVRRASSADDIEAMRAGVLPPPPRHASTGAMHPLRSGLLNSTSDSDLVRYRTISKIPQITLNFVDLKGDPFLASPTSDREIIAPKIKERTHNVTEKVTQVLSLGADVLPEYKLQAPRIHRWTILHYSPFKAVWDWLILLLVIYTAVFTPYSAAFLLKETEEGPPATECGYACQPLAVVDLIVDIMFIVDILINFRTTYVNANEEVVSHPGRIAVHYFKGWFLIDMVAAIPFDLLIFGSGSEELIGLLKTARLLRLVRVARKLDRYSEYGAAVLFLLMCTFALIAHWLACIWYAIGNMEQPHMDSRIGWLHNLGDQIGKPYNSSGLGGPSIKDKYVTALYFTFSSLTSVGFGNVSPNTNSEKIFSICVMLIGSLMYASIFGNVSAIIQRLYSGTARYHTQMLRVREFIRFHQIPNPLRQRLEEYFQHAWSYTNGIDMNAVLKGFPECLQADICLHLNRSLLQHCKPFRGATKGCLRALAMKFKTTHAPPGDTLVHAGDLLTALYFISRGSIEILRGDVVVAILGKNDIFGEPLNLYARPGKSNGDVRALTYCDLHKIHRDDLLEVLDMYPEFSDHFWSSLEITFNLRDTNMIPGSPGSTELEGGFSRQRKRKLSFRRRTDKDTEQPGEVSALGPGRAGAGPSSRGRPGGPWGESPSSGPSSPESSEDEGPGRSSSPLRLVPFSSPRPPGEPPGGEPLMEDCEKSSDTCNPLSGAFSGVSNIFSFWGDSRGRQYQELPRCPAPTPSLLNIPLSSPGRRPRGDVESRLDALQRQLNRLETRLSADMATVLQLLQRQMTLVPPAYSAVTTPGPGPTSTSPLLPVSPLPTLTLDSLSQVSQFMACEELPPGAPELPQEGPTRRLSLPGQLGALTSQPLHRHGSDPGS

Compound | hERG current change (%, negative = inhibition) at 10uM
COc1ccc(CNC(=O)c2cc(-c3ccc(OC)c(OC)c3)on2)cc1 | 6.84%
CCOC(=O)c1cnc2ccc(OCC)cc2c1N1CCN(c2ccccc2OC)CC1 | -5.78%
Cc1ccc2c(c1)N(C(=O)CCC(=O)NCCCN1CC(C)CC(C)C1)CCO2 (stereo not drawn) | -56.2%
COc1ccc2[nH]c(CN3CCC(CO)(CCOc4ccccc4)CC3)c(C)c2c1 | -45.3%
CN1CCN(CC(O)COCCOc2ccc(Br)cc2)CC1.Cl (stereo not drawn) | 10.4%
O=C(Nc1ccnn1C1CCN(Cc2cccc(OCCO)c2)CC1)c1cccc(F)c1 | -12.3%
O=C(O)c1ccc(/C=N/Nc2nc(N3CCCCC3)nc(N3CCCCC3)n2)cc1 | 18.4%
O=C(Nc1ccc2nc(-c3ccccn3)c(-c3ccccn3)nc2c1)N1CCOCC1 | 5.82%
Cc1c(C(=O)O)cccc1-c1ccc(/C=N/Nc2ccc(Br)cc2)o1 | 30.2%
O=C(/C=C/c1ccccc1)NC1CC2CCCC(C1)N2Cc1ccccc1 (stereo not drawn) | -69.7%
Cc1ccc(C)c(NC(=O)c2ccc3c(=O)n4c(nc3c2)CCC4)c1 | -25.9%
CCn1c(O)c(/C(C)=N/N2CCCCC2c2cccnc2)c(=O)[nH]c1=S (stereo not drawn) | -55.2%
CCc1nnc(NC(=O)C2CCCN2S(=O)(=O)c2ccccc2)s1 (stereo not drawn) | 14.8%
Cc1ccc(C(=O)OCC(=O)NCc2ccco2)cc1 | -8.9%
O=C(CSc1ccc2nnc(-c3ccncc3)n2n1)Nc1ccc2c(c1)OCO2 | 7.8%
O=C(NCCCn1ccnc1)C(=O)Nc1ccccc1 | 11.8%
Cc1ccc(Oc2nnc(-c3cccs3)c3ccccc23)cc1 | -0.00742%
CCOCCCn1c(SCC(=O)Nc2ccc(NC(C)=O)cc2)nc2ccccc2c1=O | 7.29%
CCOc1ccc(C(=O)NCCC(=O)NCCCC(=O)O)cc1 | 6.08%
O=C(O)c1ccc(COc2ccc([N+](=O)[O-])cc2)o1 | 23.2%
CCCCCCN1C=CC=C/C1=C\C=C(C#N)C#N | -71.1%

Compound | hERG current change (%, negative = inhibition) at 10uM
CCCCc1nc(SCC(=O)Nc2cccc(Cl)c2)n[nH]1 | -4.4%
CCOC(=O)c1[nH]c2ccccc2c1NC(=S)Nc1cccc(C)c1C | -5.81%
CCO[C@@H]1OC(C(=O)NCc2ccccc2)=C[C@H](c2coc3ccccc3c2=O)[C@H]1CCCO | -47.5%
O=C(Cn1cc([N+](=O)[O-])cn1)Nc1ccccn1 | 16.1%
Cn1c(=O)c2c(ncn2CC(=O)N(Cc2ccccc2)c2ccccn2)n(C)c1=O | -50.7%
COc1ccc(COc2cc(-c3cccc(OC)c3)nc3ccc(NC(=O)C(C)C)cc23)cc1 | 3.04%
COc1ccc2c(c1)[nH]c1c(=O)n(/N=C/c3ccc(OC)c(CN4CCCC4)c3)cnc12 | -71.1%
Clc1ccccc1-c1nnc(-c2ccccc2Cl)o1 | -2.56%
O=C(CN1C(=O)C2CC=CCC2C1=O)Nc1ccc(S(=O)(=O)NC2=NCCCCC2)cc1 (stereo not drawn) | 1.02%
N#Cc1nc(COc2ccccc2F)oc1NCCCn1ccnc1 | -42.5%
Cc1ccc(C)c(SCC(=O)Nc2ccc(C)c(S(=O)(=O)N3CCOCC3)c2)c1 | -13.4%
Nc1ccc2nc(-c3ccccc3)[nH]c2c1 | 6.5%
CCN(CC)CCNC(=O)c1cc2ccccc2nc1Cl | 43.4%
O=S(=O)(c1cccs1)N1CCN(c2ccnc3cc(Cl)ccc23)CC1 | -68.4%
CC(C)OCCCNC(=O)NC(=O)c1ccc(Cl)cc1 | -6.21%
CCc1ccccc1NC(=O)CSc1nc2ccccc2nc1N1CCOCC1 | -15.1%
O=C(NCCCN1CCCC1=O)c1ccccc1NS(=O)(=O)c1ccc(Br)cc1 | 1.59%
Cc1ccccc1C(=O)NC1CCN(CC(=O)Nc2ccc3c(c2)OCO3)CC1 | -47.3%
Brc1ccc2ncnc(NCc3cccnc3)c2c1 | -60.2%
CCC1=Nc2cc(C(=O)NCCN3CCCC3)ccc2Sc2ccccc21 | -52.1%
CCOC(=O)c1cc(-c2ccc3c(c2)OCCO3)n[nH]1 | 20.3%
